Values joined by “and” are separate entries in the source; they are usually repeats but may differ in a detail not shown here. Identical values can stand only once. Inconclusive results are not listed. Active and inactive are the calls of the source. Unless noted, calls come from the whole dose curve; as a rule, active = well fitted curve in the direction sought with a large enough effect in the repeat runs; inconclusive = weak or mixed curves; inactive = no such curve, though single readings can be large; an effect the other way counts as inactive or inconclusive.
Tests used:
[1] = qHTS assay for small molecules that induce genotoxicity in human embryonic kidney cells expressing luciferase-tagged ATAD5 (AID 651632); note: nearly all actives have a fitted effect of over 15% in size; note: potency is the fitted concentration of half-maximal effect
How it was run: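 Concentration-response screen for ATAD5 upregulation in HEK293T luciferase reporter cells; 16 hr treatment at 37C, then luminescence after 30 min with Amplite at room temperature.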

[2] = qHTS assay for small molecule agonists of the p53 signaling pathway - cell viability (AID 651633; calls by dose curve; note: nearly all actives have a fitted effect of over 30% in size; note: potency is the fitted concentration of half-maximal effect)
How it was run: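 Viability counter-read: CellTiter-Glo luminescence (30 min, room temperature) in the same p53RE-bla plates. These plates had been exposed to compounds for 16 h at 37 C.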

[3] = qHTS assay for small molecules that induce genotoxicity in human embryonic kidney cells expressing luciferase-tagged ATAD5 - cell viability (AID 651634; calls by dose curve; note: nearly all actives have a fitted effect of over 25% in size; note: potency is the fitted concentration of half-maximal effect)
How it was run: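 15.5 hr compound or vehicle exposure of HEK293T cells expressing luciferase-tagged ATAD5 at 37C; live-cell protease activity is read by fluorescence after 30 min of CellTiter-Fluor.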

[4] = qHTS assay for small molecule disruptors of the mitochondrial membrane potential - cell viability (AID 720634; calls by dose curve;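 note: human HepG2 liver cancer cells; nearly all actives have a fitted effect of over 20% in size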)
How it was run: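 In this qHTS format, HepG2 cells plated overnight were pinned with compound, incubated 1 hr, and assayed for ATP luminescence with CellTiter-Glo after m-MPI dye addition.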

[5] = qHTS assay to test for compound auto fluorescence at 590 nm (red) in HepG2 cells (AID 720674)
How it was run: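 We screened compounds on adherent HepG2 cells, incubating them for an hour at 37 C in 5% CO2 before reading emission at 590 nm under 540 nm excitation; values reflect equivalence to Rose Bengal sodium fluorescence.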

[6] = qHTS assay to test for compound auto fluorescence at 535 nm (green) in HepG2 cells (AID 720675)
[7] = qHTS assay to test for compound auto fluorescence at 460 nm (blue) in HEK293 cells (AID 720678)
How it was run: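 Cells were seeded and left to adhere for 4-5 hr at 37C. Compounds were then pin-transferred. After an overnight incubation at 37C under 5% CO2, intrinsic fluorescence at 405/460 nm was measured and referenced to triamterene.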

[8] = qHTS assay to test for compound auto fluorescence at 590 nm (red) in HEK293 cells (AID 720679)
How it was run: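 Each well held 2,000 HEK293 cells in medium containing 10% dialyzed FBS. Following 4-5 hr attachment at 37C, 23 nL test compound or DMSO was added; plates sat overnight, and red fluorescence (540/590nm) was recorded.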

[9] = qHTS assay to test for compound auto fluorescence at 535 nm (green) in HEK293 cells (AID 720680)
[10] = qHTS assay to test for compound auto fluorescence at 460 nm (blue) in HEK293 cell free culture (AID 720681)
How it was run: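 Blue fluorescence (Ex 405/Em 460 nm, triamterene-equivalent) was read immediately after pin transfer of compound or DMSO into medium (DMEM, 10% FBS) without cells.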

[11] = qHTS assay to test for compound auto fluorescence at 535 nm (green) in HEK293 cell free culture (AID 720682)
How it was run: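 Measurement is a direct plate read of green fluorescence (485 nm in, 535 nm out) after compound addition to serum-supplemented DMEM lacking cells, with fluorescein used to express intensities.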

[12] = qHTS assay to test for compound auto fluorescence at 590 nm (red) in HEK293 cell free culture (AID 720683)
How it was run: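 Red-channel autofluorescence of compounds in culture medium (DMEM, 10% FBS), no cells, measured at 540/590 nm. Rose Bengal sodium is the reference fluorophore for equivalence.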

[13] = qHTS assay to test for compound auto fluorescence at 590 nm (red) in HepG2 cell free culture (AID 720684)
How it was run: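 No cells present: MEM + 10% FBS only. Compound pinned in, red label read (540/590 nm). Activity = fluorescence equivalent to Rose Bengal sodium.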

[14] = qHTS assay to test for compound auto fluorescence at 460 nm (blue) in HepG2 cell free culture (AID 720685)
How it was run: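 Cell-free plates of MEM plus 10% FBS received 23 nL compound or DMSO vehicle; blue-channel (405/460 nm) intensity scored against triamterene as reference fluorophore.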

[15] = qHTS assay to test for compound auto fluorescence at 535 nm (green) in HepG2 cell free culture (AID 720686)
[16] = qHTS assay to test for compound auto fluorescence at 460 nm (blue) in HepG2 cells (AID 720687)
How it was run: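 Blue-channel autofluorescence (Ex/Em 405/460 nm, triamterene-equivalent) was measured after 1 hr compound exposure at 37 C, 5% CO2. Cells were HepG2, plated overnight at 37 C in MEM plus 10% FBS.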

[17] = qHTS assay for small molecule disruptors of the mitochondrial membrane potential (AID 720635); note: potency is the fitted concentration of half-maximal effect
How it was run: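 Mitochondrial membrane potential tracked with Mito-MPS dye, red aggregates (ex 540/em 590 nm) against green monomers (ex 490/em 535 nm). Compound treatment 1 hr at 37C, dye 30 min in HepG2.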

[18] = target: Glucocorticoid receptor (Homo sapiens) (UniProt P04150); experiment: qHTS assay to identify small molecule agonists of the glucocorticoid receptor (GR) signaling pathway (AID 720691; active = well fitted activation curve with a large enough effect in the signal ratio in the repeat runs, not every such curve was filed as active; the % refers to the signal ratio; note: potency is the fitted concentration of half-maximal effect); conditions: GR-bla HeLa, beta-lactamase reporter ratio, 18 h; activation: at 62.4 µM (top of the series)
How it was run: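 Measures GR pathway activation through a GRE-beta-lactamase reporter stably integrated in HeLa cells, with 18 h compound treatment at 37 C and fluorescence detection using a FRET substrate.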

[19] = target: Glucocorticoid receptor (Homo sapiens) (UniProt P04150); experiment: qHTS assay to identify small molecule antagonists of the glucocorticoid receptor (GR) signaling pathway (AID 720692; active = well fitted inhibition curve with a large enough effect in the signal ratio in the repeat runs, not every such curve was filed as active; the % refers to the signal ratio)
How it was run: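 Tox21 10K library screened in concentration-response for blockade of dexamethasone (5 nM final)-induced GRE-bla reporter activity in HeLa cells; 18 h treatment, fluorescence read.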

Measured: Potency

Chain of Glucocorticoid receptor (Homo sapiens) (P04150 whole entry, looked up): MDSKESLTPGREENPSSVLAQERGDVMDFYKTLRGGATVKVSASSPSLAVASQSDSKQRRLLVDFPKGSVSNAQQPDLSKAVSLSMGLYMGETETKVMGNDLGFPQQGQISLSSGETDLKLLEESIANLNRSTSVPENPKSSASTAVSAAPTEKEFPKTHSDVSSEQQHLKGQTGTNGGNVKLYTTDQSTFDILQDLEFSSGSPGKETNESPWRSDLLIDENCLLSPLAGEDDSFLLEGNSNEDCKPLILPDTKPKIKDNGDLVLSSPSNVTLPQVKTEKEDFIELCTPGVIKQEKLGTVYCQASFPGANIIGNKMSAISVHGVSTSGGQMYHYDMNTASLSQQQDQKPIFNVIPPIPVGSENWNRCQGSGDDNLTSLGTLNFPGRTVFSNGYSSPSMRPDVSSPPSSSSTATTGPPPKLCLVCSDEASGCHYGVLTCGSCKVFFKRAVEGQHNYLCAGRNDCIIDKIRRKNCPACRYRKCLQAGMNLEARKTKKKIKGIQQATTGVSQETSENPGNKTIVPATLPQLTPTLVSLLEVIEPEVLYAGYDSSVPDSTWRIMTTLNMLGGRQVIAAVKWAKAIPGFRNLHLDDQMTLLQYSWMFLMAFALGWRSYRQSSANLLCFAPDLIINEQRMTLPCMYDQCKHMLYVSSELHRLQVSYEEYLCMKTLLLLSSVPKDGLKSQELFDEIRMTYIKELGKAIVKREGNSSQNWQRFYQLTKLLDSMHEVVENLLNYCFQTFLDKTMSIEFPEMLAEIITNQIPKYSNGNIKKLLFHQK

OC1OC[C@@H](O)[C@H](O)[C@@H]1O (stereo not given in full)
not listed: [17] | [18] | [19]
inactive: all other assays above

CC1CS(=O)(=O)CCN1/N=C/c1ccc([N+](=O)[O-])o1 (stereo not given)
not listed: [12]
inactive: all other assays above

CC1(C)S[C@@H]2[C@H](NC(=O)[C@H](N)c3ccccc3)C(=O)N2[C@H]1C(=O)OCOC(=O)[C@@H]1N2C(=O)C[C@H]2S(=O)(=O)C1(C)C
not listed: [9] | [18] | [19]
inactive: all other assays above

C=C(NC(=O)C(=C)NC(=O)c1csc(C2=N[C@@H]3c4csc(n4)[C@H]4NC(=O)c5csc(n5)[C@H]([C@](C)(O)[C@@H](C)O)NC(=O)[C@H]5CSC(=N5)C(=CC)NC(=O)C([C@@H](C)O)NC(=O)c5csc(n5)[C@]3(CC2)NC(=O)[C@H](C)NC(=O)C(=C)NC(=O)[C@H](C)NC(=O)C([C@@H](C)CC)NC2C=Cc3c([C@H](C)O)cc(nc3C2O)C(=O)O[C@@H]4C)n1)C(N)=O (stereo not given in full)
active: [1] 11.4 µM
not listed: [17] | [18] | [19]
inactive: all other assays above

CCSc1ccc2c(c1)N(CCCN1CCN(C)CC1)c1ccccc1S2
not listed: [17] | [18] | [19]
inactive: all other assays above

CC(=O)O[C@]1(C(C)=O)CC[C@H]2[C@@H]3CCC4=CC(=O)CC[C@]4(C)[C@@]3(F)[C@@H](O)C[C@@]21C
active: [18] 0.0379 µM
not listed: [9] | [19]
inactive: all other assays above

OC[C@H]1OC([S-])[C@H](O)[C@@H](O)[C@@H]1O.[Au+] (stereo not given in full)
not listed: [12] | [18] | [19]
inactive: all other assays above

O=C(OCc1ccccc1)c1cccnc1
active: [17] 23.7 µM
not listed: [9] | [19]
inactive: all other assays above

C[C@]12CC[C@@H]3c4ccc(O)cc4CC[C@H]3[C@@H]1CC[C@@H]2OP(=O)(O)O
not listed: [17] | [18] | [19]
inactive: all other assays above

COc1cc(-c2ccc(-[n+]3nc(-c4ccccc4)nn3-c3ccc([N+](=O)[O-])cc3)c(OC)c2)ccc1-[n+]1nc(-c2ccccc2)nn1-c1ccc([N+](=O)[O-])cc1
active: [1] 5.96 µM | [2] 11.9 µM | [3] 29.8 µM
not listed: [17] | [18] | [19]
inactive: all other assays above

CCCCc1cc2c(=O)c(C(=O)OC)c[nH]c2cc1OCc1ccccc1
not listed: [10]
inactive: all other assays above

CCC(C)[C@H]1O[C@]2(C=C[C@@H]1C)C[C@@H]1C[C@@H](C/C=C(\C)[C@@H](O[C@H]3C[C@H](OC)[C@@H](O[C@H]4C[C@H](OC)[C@H](NC(C)=O)[C@H](C)O4)[C@H](C)O3)[C@@H](C)/C=C/C=C3\CO[C@@H]4[C@H](O)C(C)=C[C@@H](C(=O)O1)[C@]34O)O2 (stereo not given in full)
active: [2] 2.98 µM and 11.9 µM | [3] 6.68 µM and 10.6 µM | [17] 3.76 µM and 11.9 µM
not listed: [10] | [12] | [19]
inactive: all other assays above

CO/N=C(\C(=O)N[C@@H]1C(=O)N2C(C(=O)O)=CCS[C@H]12)c1csc(N)n1
not listed: [12] | [19]
inactive: all other assays above
